From PubChem BioAssay AID1259313 (Sanford-Burnham Center for Chemical Genomics, 2017)
About 8,500 (2.5%) of roughly 340,000 compounds were called active.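 The calls were made as follows: active = melting temperature shift of at least 10% of the positive control shift, at one fixed dose; inactive = the rest.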 Only a selection was taken, and actives are over-represented in it overall.

What follows are compounds tested on Glutamate receptor ionotropic, NMDA 3A (GRIN3A) ligand-binding domain (assay: binders of NR3A ligand-binding domain, primary screen, biophysical, differential scanning fluorimetry, uHTS (AID 1259313)). Conditions: NR3A LBD differential scanning fluorimetry, at 25 µM, stronger effect = higher value, 0% = protein alone, 100% = glycine-bound protein.
For CCOc1ccc(N2C(=O)CC(N(CCc3ccc(OC)c(OC)c3)C(=S)Nc3ccccc3)C2=O)cc1 (configuration not stated), the Tm shift relative to glycine control was 14.8% (active).
For COc1ccc(CCNC(=O)C(=O)NCc2ccccc2C)cc1OC, the Tm shift relative to glycine control was -1.17% (inactive).
With Cc1ccc(S(=O)(=O)N(C)c2nc3ccccc3n3c(C(C)C)nnc23)cc1 the Tm shift relative to glycine control was 1.79% (inactive).
O=C(Cc1coc2ccc3ccccc3c12)NCc1cccs1 was tested, and the Tm shift relative to glycine control was -3.17% (inactive).
For Cn1c(Nc2cccc(Cl)c2)nc2ccccc21, the Tm shift relative to glycine control was 8.46% (inactive).
With CCN(CC)c1ccc(C(=O)N/N=C(\C)c2cccc(OC)c2)cc1 the Tm shift relative to glycine control was 2.58% (inactive).
With Cc1noc(C)c1S(=O)(=O)N(C)Cc1ccccc1 the Tm shift relative to glycine control was -2.24% (inactive).
For CCN(CC)C(=O)CSc1nnc(CNc2ccc(F)cc2)n1Cc1ccco1, the Tm shift relative to glycine control was 1.69% (inactive).
COc1ccccc1/C=N/N1CCN(Cc2ccccc2Cl)CC1 was tested, and the Tm shift relative to glycine control was 3.27% (inactive).
For O=C1c2ccccc2C(=O)N1CC1c2ccccc2CCN1S(=O)(=O)c1ccccc1 (configuration not stated), the Tm shift relative to glycine control was -1.14% (inactive).
Cc1c(S(=O)(=O)N2CC(C)CC(C)C2)c(=O)n(C)c(=O)n1C (configuration not stated) was tested, and the Tm shift relative to glycine control was 11.1% (active).
With O=C(c1cc2ccccc2o1)N1CCN(Cc2ccccc2)CC1 the Tm shift relative to glycine control was 0.09% (inactive).
O=C(CCC(=O)N/N=C/c1ccc(Br)o1)N/N=C/c1ccc(Br)o1 was tested, and the Tm shift relative to glycine control was -0.2% (inactive).
In the case of CCOC(=O)c1cc2c(=O)[nH]c(C(Cl)(Cl)Cl)nc2o1, the Tm shift relative to glycine control is reported as 5.2% (inactive).
Cc1ccc(CNC(=O)Cn2cnc3c(NCc4ccccc4)ncnc32)o1 was tested, and the Tm shift relative to glycine control was 3% (inactive).
For C=CCC1(CC=C)CCCN1C(=O)c1cc(COc2ccc(-n3cncn3)cc2)on1, the Tm shift relative to glycine control was 1.48% (inactive).
With COC(=O)C1=C(Nc2ccc(C)cc2)C=C(C)C(C(=O)OC)C1c1ccc(F)cc1 (configuration not stated) the Tm shift relative to glycine control was 2.17% (inactive).
For Cc1c(C(=O)Nc2cccc(Cl)c2)cn2c(nc3ccccc32)c1C#N, the Tm shift relative to glycine control was 24.6% (active).
COc1ccccc1CNS(=O)(=O)c1ccc2c(c1)NC(=O)CS2 was tested, and the Tm shift relative to glycine control was 1.27% (inactive).
With CNC1(c2nnnn2-c2c(C)cccc2C)CCOC(C)(C)C1 (configuration not stated) the Tm shift relative to glycine control was 0.08% (inactive).
For Cc1ccc(S(=O)(=O)NCC(=O)Nc2ccc3c(c2)OCCO3)cc1, the Tm shift relative to glycine control was 0.9% (inactive).
CC(=O)Nc1ccc(NC(=O)COc2ccc(-c3ccccc3)cc2)cc1 was tested, and the Tm shift relative to glycine control was 12.4% (active).
For COc1ccc2[nH]c3c(C)c4cc[n+](C)cc4c(C)c3c2c1, the Tm shift relative to glycine control was -0.08% (inactive).
In the case of COc1cc(OC)cc(C(=O)N[C@H](C(=O)NNC(=O)c2ccc(Br)cc2)C(C)C)c1, the Tm shift relative to glycine control is reported as 13.6% (active).
In the case of O=C(CSc1ccc(/C=N/NC(=O)c2cccc(F)c2)o1)Nc1ccccc1, the Tm shift relative to glycine control is reported as 12.4% (active).
With COC(=O)c1ccc(CN(c2ccccc2OC)S(=O)(=O)c2cccs2)o1 the Tm shift relative to glycine control was 0% (inactive).
COc1ccccc1CC(=O)Nc1ccc([N+](=O)[O-])cc1OC was tested, and the Tm shift relative to glycine control was 10.2% (active).
With COc1cc(CC(=O)Nc2nc(-c3ccc(F)c(F)c3)cs2)cc(OC)c1OC the Tm shift relative to glycine control was -3.34% (inactive).
For COC(=O)C1=C(C)N(C)C(=S)NC1c1ccccc1 (configuration not stated), the Tm shift relative to glycine control was 1.46% (inactive).
With CCCCn1c(SCc2ncc(-c3ccccc3)o2)nc2cc(S(N)(=O)=O)ccc21 the Tm shift relative to glycine control was -10.6% (inactive).
For COc1ccc(-c2ccc3nnc(SCC(=O)Nc4ccc(NC(C)=O)cc4)n3n2)cc1, the Tm shift relative to glycine control was -5.8% (inactive).
For O=C(CN(Cc1ccc(Br)cc1)S(=O)(=O)c1ccccc1)NCc1ccncc1, the Tm shift relative to glycine control was 0.51% (inactive).
For CC(C)(C)n1ncc2c(=O)n(Cc3c(Cl)cccc3Br)cnc21, the Tm shift relative to glycine control was -3.98% (inactive).
CCOc1c(Cl)cc(/C=N/O)cc1OC was tested, and the Tm shift relative to glycine control was 10.8% (active).
CSc1ncccc1C(=O)Nc1ccc(C)cn1 was tested, and the Tm shift relative to glycine control was 0.09% (inactive).
For O=C(/C=C/c1ccc2c(c1)OCCO2)c1ccc(O)cc1, the Tm shift relative to glycine control was 13.4% (active).
In the case of CCN1C(=O)[C@H]2[C@@H](c3ccc(-c4ccc(F)cc4)cc3)N[C@@](Cc3ccccc3)(C(=O)OC)[C@H]2C1=O, the Tm shift relative to glycine control is reported as 1.35% (inactive).
O=C(/C=C/c1cn(-c2ccccc2)nc1-c1ccc2c(c1)OCCO2)NCCCN1CCOCC1 was tested, and the Tm shift relative to glycine control was -0.74% (inactive).
With CCCSC1=C(C#N)C(c2ccccc2C)C(C(=O)OC)C(=O)N1 (configuration not stated) the Tm shift relative to glycine control was -0.63% (inactive).
In the case of Cc1cccc(C(=O)Nc2ccc(Oc3cnccn3)cc2)c1, the Tm shift relative to glycine control is reported as 1.77% (inactive).
In the case of Cc1ccc(S(=O)(=O)N2CC(O)C[C@H]2C(=O)OCC(=O)Nc2ccc(N3CCOCC3)cc2)cc1C (some centres not stated), the Tm shift relative to glycine control is reported as 1.27% (inactive).
For O=C1CC(NNc2ccccc2)C(=O)N1c1cccc(Cl)c1 (configuration not stated), the Tm shift relative to glycine control was -0.68% (inactive).
With Cc1ccc(-c2cc(=O)[nH]c(NCc3ccccc3)n2)cc1 the Tm shift relative to glycine control was -1.01% (inactive).
With COc1ccc(C)cc1S(=O)(=O)Nc1cccc(Cl)c1Cl the Tm shift relative to glycine control was -5.61% (inactive).
For COc1ccc(CCNC(=O)COC(=O)Cc2ccccc2F)cc1, the Tm shift relative to glycine control was 1.52% (inactive).
With Cc1ccc(CC2CC(=O)N(c3cc(C)ccc3C)C2=O)cc1 (configuration not stated) the Tm shift relative to glycine control was -1.45% (inactive).
In the case of COc1cc(OC)c(OC)cc1CN1CCN(C(=O)c2cccc3ccccc23)CC1, the Tm shift relative to glycine control is reported as -1.19% (inactive).
For CCN(CC(=O)NC(C)C)C(=O)c1cc(S(=O)(=O)N2CCCCC2)ccc1N1CCCCC1, the Tm shift relative to glycine control was -0.99% (inactive).
Nc1ncnc(Nc2cccc(Cl)c2Cl)n1 was tested, and the Tm shift relative to glycine control was -0.42% (inactive).
In the case of O=C(CSc1nc(O)c(Cc2ccccc2)c(=O)[nH]1)Nc1nc2c(s1)CCCC2, the Tm shift relative to glycine control is reported as 0.31% (inactive).
In the case of COc1ccc(C(=O)Nc2sc(C)c(C)c2CN2CCOCC2)cc1, the Tm shift relative to glycine control is reported as -2.24% (inactive).
For CC/C(=N/Nc1ccccc1)c1cnnc(SC)n1, the Tm shift relative to glycine control was 1.52% (inactive).
With O=C(NNC(=O)c1ccco1)Nc1ccccc1 the Tm shift relative to glycine control was 1.84% (inactive).
COCCn1c(C)cc(C(=O)CSc2nnc(C3CC3)n2C2CC2)c1C was tested, and the Tm shift relative to glycine control was -0.08% (inactive).
With Cc1ccc(SCc2c(C(=O)N/N=C/c3cccnc3)nnn2-c2nonc2N)cc1 the Tm shift relative to glycine control was 30.3% (active).
COc1ccc(-c2csc3ncnc(N4CCN(S(=O)(=O)c5cccc(F)c5)CC4)c23)cc1 was tested, and the Tm shift relative to glycine control was -1.02% (inactive).
With Cc1cc(CN(C)C(=O)c2cc(COc3ccc(C)c(C)c3)on2)n[nH]1 the Tm shift relative to glycine control was -0.56% (inactive).
With COc1ccc2c(CC(=O)OCC(=O)NC(N)=O)coc2c1 the Tm shift relative to glycine control was -1.31% (inactive).
With CCN1CC(CN(C)Cc2nc(-c3ccc(Cl)cc3)no2)CC1=O (configuration not stated) the Tm shift relative to glycine control was -0.89% (inactive).
In the case of CCN(C(=O)COC(=O)CCOc1cccc(C)c1)c1c(N)n(Cc2ccccc2)c(=O)[nH]c1=O, the Tm shift relative to glycine control is reported as 0.18% (inactive).
In the case of COc1cc2ccccc2cc1C(=O)N(CCN(C)C)c1nc2c(F)cccc2s1, the Tm shift relative to glycine control is reported as 3.31% (inactive).
With CCOC(=O)c1nn(-c2ccccc2F)c2nc(Nc3ccccc3)cc(=O)n12 the Tm shift relative to glycine control was 0.55% (inactive).
For C=CCNC(=O)C1CC2c3ccccc3C1c1ccccc12 (configuration not stated), the Tm shift relative to glycine control was 1.25% (inactive).
For O=C(Nc1cccc(Cl)c1)c1cc([N+](=O)[O-])ccc1N1CCN(CCO)CC1, the Tm shift relative to glycine control was 3.77% (inactive).
For COc1ccc2nc(/N=C(\N)NC(=O)Nc3ccccc3)nc(C)c2c1, the Tm shift relative to glycine control was 29.4% (active).
With COCC(C)n1c(SCC(=O)NC2CCCCC2C)nc2ccccc2c1=O (configuration not stated) the Tm shift relative to glycine control was -0.26% (inactive).
With COc1cccc(CC2(CO)CCCN(Cc3nc(-c4cccs4)oc3C)C2)c1 (configuration not stated) the Tm shift relative to glycine control was -1.72% (inactive).
With COc1ccc(-c2ccc(CCC(=O)O)n2NC(=O)c2ccc(C(C)(C)C)cc2)cc1 the Tm shift relative to glycine control was -1.21% (inactive).
With Cc1ccoc1C(=O)Nc1cccc(Oc2ccccc2)c1 the Tm shift relative to glycine control was -3.01% (inactive).
C=CCn1c(=NC(=O)c2cccs2)sc2cc(NC(C)=O)ccc21 was tested, and the Tm shift relative to glycine control was 2.65% (inactive).
For CCC/C(O)=C1\C(=O)CC(C)(C)CC1=Nc1ccccc1OC, the Tm shift relative to glycine control was -0.4% (inactive).
Cc1ccc(NC(=O)CC2C(=O)N(Cc3ccccc3)C(=S)N2NC(=O)c2cccc(F)c2)c(C)c1 (configuration not stated) was tested, and the Tm shift relative to glycine control was 19.1% (active).
For NCC(=O)c1cccc2ccc[n+]([O-])c12, the Tm shift relative to glycine control was 7.2% (inactive).
With CCCOc1ccc(C(=O)NCCc2ccccc2)cc1 the Tm shift relative to glycine control was 25.8% (active).
With Nc1c(-c2ccc(F)cc2)cnn1C1CCS(=O)(=O)C1 (configuration not stated) the Tm shift relative to glycine control was -1.17% (inactive).
Cc1cccc(C(=O)NCC(=O)OCC(=O)N(C)CC(=O)Nc2ccccc2Cl)c1 was tested, and the Tm shift relative to glycine control was -0.85% (inactive).
With COc1ccc(NC(=O)Nc2ccc3nsnc3c2)cc1 the Tm shift relative to glycine control was 33.6% (active).
O=C(Nc1ccc(-c2csc(Nc3cccc(C(F)(F)F)c3)n2)cc1)c1cccc(C(F)(F)F)c1 was tested, and the Tm shift relative to glycine control was 25.4% (active).
CCOC(=O)c1c(-c2ccccc2)oc2cc(Br)c(O)cc12 was tested, and the Tm shift relative to glycine control was 13.8% (active).
In the case of Cn1cccc1/C=C1\SC(=S)N(NC(=O)c2ccc(Cl)cc2)C1=O, the Tm shift relative to glycine control is reported as 8.58% (inactive).
With Cc1ccc(C)c(NC(=O)COC(=O)Cn2c(C)csc2=O)c1 the Tm shift relative to glycine control was 3.33% (inactive).
In the case of CCCCCN(C(=O)NC(=O)Nc1ccccc1C)S(C)(=O)=O, the Tm shift relative to glycine control is reported as -1.26% (inactive).
COCCCNC(=O)CNC(=O)c1nn(-c2ccc(OC)cc2)c(=O)c2ccccc12 was tested, and the Tm shift relative to glycine control was -1.01% (inactive).
With CCOc1ccc(NC(=O)CCS(=O)(=O)c2ccc3c(c2)CCCN3C(=O)CC)cc1 the Tm shift relative to glycine control was -2.2% (inactive).
With CC(CO)N1CCS(=O)(=O)CC1 (configuration not stated) the Tm shift relative to glycine control was 0.09% (inactive).
With O=C(Nc1cccc(C(=O)NC2CC2)c1)c1ccc(F)c(S(=O)(=O)N2CCOCC2)c1 the Tm shift relative to glycine control was 4.42% (inactive).
For CC(=O)c1sc(N)nc1C, the Tm shift relative to glycine control was 2.68% (inactive).
For O=C(CCn1nnc2ccccc21)OCC(=O)c1ccc([N+](=O)[O-])cc1, the Tm shift relative to glycine control was -0.44% (inactive).
For COc1ccc(N2C(=O)C3C(C2=O)C(C(=O)c2ccccc2)N2CCCC32)cc1 (configuration not stated), the Tm shift relative to glycine control was -1.47% (inactive).
CN1CCC(=NNC(=O)c2ccc(N(Cc3ccc(Cl)cc3)S(C)(=O)=O)cc2)CC1 was tested, and the Tm shift relative to glycine control was -7.94% (inactive).
For Cc1cn(C)c(=O)n(C)c1=O, the Tm shift relative to glycine control was -0.48% (inactive).
Cc1ccc(CC2C(=O)N(c3ccc(F)cc3)C(=O)C2C)cc1 (configuration not stated) was tested, and the Tm shift relative to glycine control was 1.55% (inactive).
